The target in one assay is Albumin (Bos taurus) (UniProt P02769). In words: bovine serum albumin binders on microarray, profiling panel, artefact control for SMM control protein annotation, biochemical, small-molecule microarray, Alexa647 label, 635/667 nm fluorescence (AID 1118).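 Also: score merges 667 nm emission intensity and signal-to-noise per printed compound spot.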 The note with it: BSA-A647 binding, fluorescence 635 nm, higher = more signal.
Assay [1] is described as follows: small-molecule microarray binders of probe aXIP, primary screen, biochemical, NeuroSMM set, 635/667 nm fluorescence (AID 1119).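 Also: probe is the protein aXip251-270 applied at 1 µg/mL to compound-printed slides; binding of probe to printed compounds measured as 667 nm fluorescence plus signal to noise.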 The note with it: higher = more signal, called active from +8 up or from −8 down.
A short description of assay [2]: small-molecule binders of probe aNOTCH3, primary screen, biochemical, small-molecule microarray, 635/667 nm fluorescence (AID 1120).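 Also: probe is a biotin-tagged antibody raised against NOTCH3 rather than NOTCH3 protein; score merges spot fluorescence near 667 nm with spot signal to noise.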 As to conditions: higher = more signal.
Assay [3] is described as follows: small-molecule binders of probe aNOTCH2, primary screen, biochemical, small-molecule microarray, 635/667 nm fluorescence (AID 1121).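 Also: score merges feature fluorescence read at 667 nm with its signal to noise.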 As to conditions: higher = more signal.
Assay [4] addresses Carbonic anhydrase 2 (Homo sapiens) (UniProt P00918). In words: CAII small-molecule binders, profiling panel, biochemical, small-molecule microarray, Alexa647-labelled CAII (AID 1122). As to conditions: CAII-A647 binding fluorescence, higher = more signal.
The nature of assay [5]: COS7 lysate on small-molecule microarray, probe aHis, 635 nm (AID 1123).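 Also: z-score combines 667nm fluorescence intensity with signal-to-noise per printed compound spot.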 As to conditions: COS7 cell lysate, fluorescence, higher = more signal.
A short description of assay [6]: compound binding in COS7 lysate, probe aLAP1, primary screen, cell lysate, small-molecule microarray (AID 1124).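 Also: lysate comes from COS7 cells expressing LAP1 and is applied at 0.3 µg/mL; score merges spot fluorescence near 667 nm with signal-to-noise over triplicate slides.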 As to conditions: probe aLAP1, fluorescence, higher = more signal.
The test system of a further assay is Sam68 (KHDRBS1). Briefly: Sam68 small-molecule binders, primary screen, biochemical, small-molecule microarray, 635 nm fluorescence (AID 1125).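 Also: score merges 667 nm channel intensity with signal to noise over triplicate slides.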 As to conditions: small-molecule microarray binding, higher = more signal.
Assay [7] concerns Chordin-like protein 2 (CHRDL2). In words: CHRDL2 small-molecule binders, primary screen, biochemical, small-molecule microarray, 635 nm fluorescence (AID 1126).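 Also: printed compound slides probed with Chrdl2 protein at 4 µg/mL for 1 h at 4 C; score merges 667 nm emission intensity with signal to noise over three replicate slides.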 The note with it: small-molecule microarray binding, fluorescence 635 nm; higher = more signal.
Assay [8] concerns the target Concanavalin-A (Canavalia ensiformis) (UniProt P02866). Briefly: ConA small-molecule binders, primary screen, artefact control for SMM control protein annotation, biochemical, small-molecule microarray, Alexa647 label, 635 nm (AID 1127).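 Also: z combines 667 nm emission intensity with signal-to-noise across three replicate slides.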 As to conditions: ConA-A647 binding fluorescence, higher = more signal.
Assay [9] is described as follows: anti-His antibody binders, primary screen, artefact control for SMM control protein annotation, biochemical, small-molecule microarray, 635 nm fluorescence (AID 1128).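 Also: score merges feature fluorescence with signal-to-noise for each printed compound spot.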 As to conditions: anti-His Alexa647 antibody binding, higher = more signal.
Assay [10] deals with Human papillomavirus type 1a E7 protein (residues 1-88). Briefly: HPV1a E7 small-molecule binders, primary screen, biochemical, small-molecule microarray, residues 1-88, 635 nm (AID 1129). The note with it: small-molecule microarray binding, fluorescence 635 nm; higher = more signal.
The target of assay [11] is Focal adhesion kinase 1 (Homo sapiens) (UniProt Q05397). In words: small-molecule microarray binders of FAK, primary screen, biochemical, 635/667 nm fluorescence, BSA, DTT (AID 1130).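 Also: composite of spot emission at 667 nm and signal to noise over triplicate slides.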 As to conditions: PTK2 binding, 635 nm fluorescence, higher = more signal.
Assay [12] concerns Fibrinogen (Alexa647-labelled). Briefly: fibrinogen binders on compound microarrays, profiling panel, artefact control for SMM control-protein annotation, biochemical, small-molecule microarray, 635/667 nm fluorescence (AID 1131).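 Also: z-score merges 667 nm fluorescence with per-spot signal-to-noise over triplicate slides.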 As to conditions: fibrinogen-A647 binding fluorescence, higher = more signal.
In assay [13] the target is Follistatin (Homo sapiens) (UniProt P19883). In words: follistatin binders on small-molecule microarrays, primary screen, biochemical, small-molecule microarray, 635/667 nm fluorescence (AID 1132). The note with it: FST binding, 635 nm fluorescence, higher = more signal.
Assay [14] has as its target Fibroblast growth factor 2 (Homo sapiens) (UniProt P09038). Briefly: FGF2 binders on small-molecule microarrays, primary screen, biochemical, small-molecule microarray, 635/667 nm fluorescence (AID 1133). As to conditions: small-molecule microarray binding, FGF2, fluorescence 635/667; higher = more signal.
Assay [15] in a line: mitochondrial membrane potential change in A549 cells, profiling panel, cell-based, JC-1 fluorescence, basal, 24 h, 100 nL (AID 1138).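 Also: A549 lung adenocarcinoma cells under basal conditions with no added stimulus; test concentration not given here.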 The note with it: higher = more signal.
A further assay concerns Lefty1. Briefly: Lefty1 binders on small-molecule microarrays, primary screen, biochemical, small-molecule microarray, 635/667 nm fluorescence (AID 1139). The note with it: small-molecule microarray binding, fluorescence 635/667; higher = more signal.
Assay [16] deals with wheat germ agglutinin (Triticum aestivum), Alexa647-labelled. In words: wheat germ agglutinin binders on compound microarrays, profiling panel, artefact control for SMM control-protein annotation, biochemical, small-molecule microarray, 635/667 nm fluorescence (AID 1140).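 Also: score merges 667 nm feature emission with signal to noise over triplicate slides.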 The note with it: WGA-A647 binding, 635 nm fluorescence, higher = more signal.
For assay [17], the target named is Luciferin 4-monooxygenase (Photinus pyralis) (UniProt P08659). Briefly: firefly luciferase enzyme inhibitors, primary screen, biochemical, luminescence, purified enzyme, 2006 set (AID 1141).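 Also: cell-free assay with purified firefly luciferase at 100 ng per well in PBS; test concentration not given here.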 The note with it: SteadyGlo luminescence, 30 min, higher = more signal, called active from +8 up or from −8 down.

Active and inactive are the calls of the source.

Luciferin 4-monooxygenase (Photinus pyralis), sequence (P08659 whole entry, looked up): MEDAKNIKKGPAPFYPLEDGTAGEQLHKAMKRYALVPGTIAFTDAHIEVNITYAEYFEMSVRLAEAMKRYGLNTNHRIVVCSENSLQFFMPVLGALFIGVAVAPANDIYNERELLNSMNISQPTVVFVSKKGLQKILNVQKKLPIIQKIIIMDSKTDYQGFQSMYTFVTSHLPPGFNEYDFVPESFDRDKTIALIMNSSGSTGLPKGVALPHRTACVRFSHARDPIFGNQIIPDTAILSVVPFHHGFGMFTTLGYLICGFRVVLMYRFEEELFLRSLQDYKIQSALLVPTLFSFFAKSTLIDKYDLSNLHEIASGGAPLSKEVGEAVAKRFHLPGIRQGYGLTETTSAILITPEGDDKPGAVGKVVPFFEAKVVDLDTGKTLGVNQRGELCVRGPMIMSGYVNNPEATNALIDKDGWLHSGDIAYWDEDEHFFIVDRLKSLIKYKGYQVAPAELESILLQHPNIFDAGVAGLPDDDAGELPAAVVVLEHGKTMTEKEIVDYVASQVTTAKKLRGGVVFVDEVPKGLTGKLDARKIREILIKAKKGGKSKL
Fibroblast growth factor 2 (Homo sapiens), sequence (P09038 whole entry, looked up): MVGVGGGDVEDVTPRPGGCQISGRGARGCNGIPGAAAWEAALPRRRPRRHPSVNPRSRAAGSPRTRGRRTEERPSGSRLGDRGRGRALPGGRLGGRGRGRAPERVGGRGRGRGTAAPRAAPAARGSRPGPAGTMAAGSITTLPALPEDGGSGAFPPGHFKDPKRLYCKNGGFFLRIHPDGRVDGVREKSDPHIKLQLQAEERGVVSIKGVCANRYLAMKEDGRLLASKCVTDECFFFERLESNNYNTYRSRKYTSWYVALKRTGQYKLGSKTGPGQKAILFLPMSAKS
Concanavalin-A (Canavalia ensiformis), sequence (P02866 whole entry, looked up): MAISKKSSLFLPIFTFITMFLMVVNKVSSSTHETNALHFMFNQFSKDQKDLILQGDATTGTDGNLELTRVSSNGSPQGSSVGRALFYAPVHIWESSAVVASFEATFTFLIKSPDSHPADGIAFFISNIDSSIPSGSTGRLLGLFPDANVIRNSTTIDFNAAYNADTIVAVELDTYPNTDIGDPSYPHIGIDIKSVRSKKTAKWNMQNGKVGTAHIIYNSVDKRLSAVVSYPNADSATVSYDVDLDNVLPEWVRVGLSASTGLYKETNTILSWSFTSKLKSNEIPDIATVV
Focal adhesion kinase 1 (Homo sapiens), sequence (Q05397 whole entry, looked up): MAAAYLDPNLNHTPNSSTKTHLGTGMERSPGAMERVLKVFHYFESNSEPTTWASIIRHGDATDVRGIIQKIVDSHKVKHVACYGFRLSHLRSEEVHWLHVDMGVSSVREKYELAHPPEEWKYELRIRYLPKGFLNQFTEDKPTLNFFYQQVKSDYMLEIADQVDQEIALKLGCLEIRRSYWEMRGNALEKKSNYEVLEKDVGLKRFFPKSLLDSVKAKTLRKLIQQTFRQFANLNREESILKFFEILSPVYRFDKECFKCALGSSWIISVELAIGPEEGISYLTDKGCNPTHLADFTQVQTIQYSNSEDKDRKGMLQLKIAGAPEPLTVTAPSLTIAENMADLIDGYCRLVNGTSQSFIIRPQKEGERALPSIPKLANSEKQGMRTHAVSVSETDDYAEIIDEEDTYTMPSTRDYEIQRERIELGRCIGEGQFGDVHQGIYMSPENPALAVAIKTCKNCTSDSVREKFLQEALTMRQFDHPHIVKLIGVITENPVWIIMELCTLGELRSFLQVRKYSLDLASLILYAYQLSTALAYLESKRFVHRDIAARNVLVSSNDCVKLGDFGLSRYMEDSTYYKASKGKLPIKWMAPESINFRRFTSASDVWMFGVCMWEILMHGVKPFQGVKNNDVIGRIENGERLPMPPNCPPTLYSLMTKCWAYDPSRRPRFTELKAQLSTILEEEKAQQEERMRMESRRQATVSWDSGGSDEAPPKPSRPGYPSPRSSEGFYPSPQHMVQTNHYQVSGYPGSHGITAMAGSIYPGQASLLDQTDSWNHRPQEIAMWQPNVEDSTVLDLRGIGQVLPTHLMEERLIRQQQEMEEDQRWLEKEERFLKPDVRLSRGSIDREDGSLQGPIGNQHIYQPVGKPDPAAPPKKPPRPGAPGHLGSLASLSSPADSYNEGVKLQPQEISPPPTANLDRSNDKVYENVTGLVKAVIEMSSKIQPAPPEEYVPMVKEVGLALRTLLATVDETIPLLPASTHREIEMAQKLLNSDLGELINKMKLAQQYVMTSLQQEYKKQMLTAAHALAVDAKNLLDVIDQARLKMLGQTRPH
Albumin (Bos taurus), sequence (P02769 whole entry, looked up): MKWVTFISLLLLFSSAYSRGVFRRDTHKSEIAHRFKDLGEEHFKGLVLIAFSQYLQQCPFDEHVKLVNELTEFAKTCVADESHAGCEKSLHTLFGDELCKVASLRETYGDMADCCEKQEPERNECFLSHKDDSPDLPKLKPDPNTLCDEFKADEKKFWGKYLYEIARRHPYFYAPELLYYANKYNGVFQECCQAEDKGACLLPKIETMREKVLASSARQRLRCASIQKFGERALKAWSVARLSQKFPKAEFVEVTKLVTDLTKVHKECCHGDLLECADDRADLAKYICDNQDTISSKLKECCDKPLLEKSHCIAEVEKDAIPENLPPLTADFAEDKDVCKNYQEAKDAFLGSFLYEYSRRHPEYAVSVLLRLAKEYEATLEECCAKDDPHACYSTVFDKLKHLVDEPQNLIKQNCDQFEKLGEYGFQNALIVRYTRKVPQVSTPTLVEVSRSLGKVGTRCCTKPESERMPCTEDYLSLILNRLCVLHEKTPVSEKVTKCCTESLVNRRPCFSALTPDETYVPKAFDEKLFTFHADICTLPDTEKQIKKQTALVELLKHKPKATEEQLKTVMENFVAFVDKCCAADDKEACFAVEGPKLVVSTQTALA
Follistatin (Homo sapiens), sequence (P19883 whole entry, looked up): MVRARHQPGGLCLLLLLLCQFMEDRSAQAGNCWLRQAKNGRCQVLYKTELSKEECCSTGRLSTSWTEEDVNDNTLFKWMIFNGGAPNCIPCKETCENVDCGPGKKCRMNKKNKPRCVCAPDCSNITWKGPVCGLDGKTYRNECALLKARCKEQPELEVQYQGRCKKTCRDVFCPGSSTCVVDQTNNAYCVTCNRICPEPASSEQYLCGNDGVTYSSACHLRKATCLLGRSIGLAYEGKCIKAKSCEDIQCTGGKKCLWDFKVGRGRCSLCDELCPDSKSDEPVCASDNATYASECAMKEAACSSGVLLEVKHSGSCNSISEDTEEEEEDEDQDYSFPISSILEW

For `O=C1C2C=CC(C(O)c3ccco3)N(Nc3ccccc3F)C2C(=O)N1c1ccccc1` (stereo not given), the composite z-score was 0.963 with Albumin (Bos taurus); 0.101 in assay [2]; -0.104 in [3]; -0.0101 in assay [4]; 1.85 in [5]; 0.433 in assay [6]. Also, the composite z-score in the assay with Sam68 (KHDRBS1) was 0.309; in assay [7], -0.238; in [8], 0.403; in [9], 0.0678; in assay [10], 0.512; in assay [11] it was 0.705. Also, the composite z-score was 0.791 in assay [12]; 0.235 in assay [13]; -0.327 in [14]; -0.531 with Lefty1; 0.826 in assay [16]. Also, in assay [1], the composite Z-score is 1.49 (inactive). The z-score in [15] was -0.537; in assay [17], -0.0425 (inactive).

For `C=C(/C(=C/C[C@H](OC(=O)c1ccncc1)c1ccc(CO)o1)c1cnc2ccccc2c1)C(C)C`, the composite z-score is 0.702 with Albumin (Bos taurus); 0.169 in assay [2]; -0.0216 in assay [3]; 0.902 in [4]; 0.75 in [5]; -0.159 in assay [6]. For the same compound, the composite z-score in the assay on Sam68 (KHDRBS1) is 1.12; in assay [7], 0.684; in assay [8], 1.11; in assay [9], 1.29; in [10], 1.19; in assay [11], 0.0621. In addition, the composite z-score in [12] came to 0.866; in assay [13], 1.31; in assay [14] it was 1.18; with Lefty1, 1.34; in assay [16], 1.08. The composite Z-score in assay [1] is -0.55 (inactive). Besides, the z-score in assay [15] was 0.909; in assay [17], -2.9 (inactive).

For `C=CCN1Cc2ccccc2[C@@H]2OC(c3ccc(OCCCO)cc3)=N[C@]2(CC=C)C1=O`, the composite z-score was -0.187 in the assay with Albumin (Bos taurus); 0.43 in assay [2]; 0.147 in [3]; 0.544 in assay [4]; 3.16 in assay [5]; 0.585 in assay [6]. Further, the composite z-score with Sam68 (KHDRBS1) was 1.22; in [7], 1.44; in [8] it was 1.1; in [9], 2.25; in [10] it was 1.15; in [11], 0.68. The composite z-score in assay [12] came to 0.542; in assay [13], 1.49; in assay [14], 1.57; in the assay with Lefty1, 1.2; in assay [16] it was 0.667. Moreover, the composite Z-score in assay [1] is 1.79 (inactive). The z-score in assay [15] is 2.5; in assay [17], -1.91 (inactive).

As to `COc1cc(OC)c(C(O)C2C=CC3C(=O)N(Cc4ccccc4)C(=O)C3N2n2cnnc2)cc1Br` (stereo not given), the composite z-score in the assay with Albumin (Bos taurus) was 0.725; in [2], 0.056; in [3] it was -0.0398; in assay [4], 0.377; in [5], 1.64; in assay [6], 0.953. In addition, the composite z-score in the assay with Sam68 (KHDRBS1) was 1.2; in [7] it was -1.15; in assay [8], 0.756; in assay [9], 2.21; in assay [10], 1.17; in [11], 0.381. The composite z-score in assay [12] is 0.973; in assay [13], 1.03; in assay [14], -0.148; in the assay with Lefty1, 0.363; in [16], 1.02. Also, in assay [1], the composite Z-score is -0.395 (inactive). Moreover, the z-score in [15] was -1.08; in [17], 0.647 (inactive).

Regarding `O=C(c1ccccc1)N1C(=O)[C@]2(Cc3ccccc31)N=C(c1ccc(OCCCO)cc1)O[C@@H]2c1ccccc1`, the composite z-score with Albumin (Bos taurus) is 0.462; in assay [2], 0.0691; in assay [3], -0.0928; in assay [4], 0.204; in [5] it was 2.7; in assay [6] it was 0.356. Moreover, the composite z-score in the assay with Sam68 (KHDRBS1) amounted to 1.29; in [7] it was 0.371; in [8] it was 1.13; in [9] it was 1.87; in assay [10], 1.23; in assay [11], 0.677. Also, the composite z-score in [12] is 0.965; in [13], 1.24; in assay [14], 0.944; in the assay on Lefty1, 0.764; in [16] it was 0.305. Also, the composite Z-score in assay [1] is -0.129 (inactive). Moreover, the z-score is -2.12 in [15] and -1.33 (inactive) in assay [17].

On to `CCN(CC)c1ccc(N2CC=CC34O[C@@H]5/C=C\CCCOC(=O)C5[C@H]3C(=O)N(C(C)CO)[C@@H]4C2=O)cc1` (stereo not given in full), for which the composite z-score was 0.288 with Albumin (Bos taurus); -0.0647 in assay [2]; -0.0862 in [3]; 0.732 in assay [4]; 0.121 in assay [5]; 0.248 in [6]. In addition, the composite z-score in the assay on Sam68 (KHDRBS1) is 0.11; in assay [7] it was 0.259; in [8] it was -0.529; in assay [9], -0.556; in assay [10], -0.107; in [11], -0.294. For the same compound, the composite z-score in assay [12] is -0.158; in assay [13], 0.077; in assay [14], 0.305; with Lefty1, -0.0464; in [16], -0.0344. In assay [1], the composite Z-score was -0.463 (inactive). For the same compound, the figures for the z-score in assay [15] and in [17] were 1.18 and -1.38 (inactive), respectively.

As to `COc1cccc(C)c1NC(=O)O[C@H]1[C@H](OC(=O)Nc2ccccc2-c2ccccc2)[C@H](OC(=O)Nc2ccccc2-c2ccccc2)[C@@H](OC)O[C@@H]1CO`, the composite z-score was found to be 0.816 with Albumin (Bos taurus); 0.233 in assay [2]; 0.0149 in [3]; 0.434 in [4]; 0.947 in [5]; 0.429 in assay [6]. The composite z-score in the assay on Sam68 (KHDRBS1) worked out at 1.29; in [7], 0.494; in [8], 1.15; in [9], 0.528; in assay [10] it was 1.22; in assay [11] it was 0.588. For the same compound, the composite z-score in [12] is 0.974; in [13], 1.35; in assay [14] it was 0.79; in the assay on Lefty1, 0.906; in assay [16], 0.79. Moreover, the composite Z-score in [1] was 0.497 (inactive). Further, the z-score was -0.41 in assay [15] and -0.33 (inactive) in assay [17].

(Values after PubChem BioAssay.)
